Source: PubChem
Shown are actives, neighbours in structure and some others; about 12% of the full set was active somewhere.
G9a inh: qHTS Assay for Inhibitors of Histone Lysine Methyltransferase G9a; Histone-lysine N-methyltransferase EHMT2 (Homo sapiens), Q96KQ7; G9a H3K9 monomethylation, AlphaScreen, 2 h; Potency, µM (top dose mostly 102 µM), hits mostly inhibitors; 8.8% of 350,000 active; AID 504332, 2011; also: nearly all actives have a fitted effect of over 75% in size
Target sequence (Q96KQ7 913-1193 limits assumed): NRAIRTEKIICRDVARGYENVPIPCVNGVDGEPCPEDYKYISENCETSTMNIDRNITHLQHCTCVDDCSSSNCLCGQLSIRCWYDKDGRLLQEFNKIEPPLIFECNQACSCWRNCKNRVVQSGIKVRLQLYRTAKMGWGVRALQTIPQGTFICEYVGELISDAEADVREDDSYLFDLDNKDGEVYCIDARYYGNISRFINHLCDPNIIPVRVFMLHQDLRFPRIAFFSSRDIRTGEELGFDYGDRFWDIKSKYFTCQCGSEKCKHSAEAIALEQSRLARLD
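Enzyme 20 nM + cpd, 15 min RT; add b-H3K9 pep 500 nM / SAM 20 uM; 2 h RT; anti-H3K9me1 Ab 0.5 ug/mL + SA donor / anti-rabbit acceptor beads 20 ug/mL each, 10 min; AlphaScreen read.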
JMJD2A Tudor inh: qHTS Assay for Inhibitors of JMJD2A-Tudor Domain; AlphaScreen JMJD2A-Tudor / H3K4me3 peptide binding; AID 504339, 2011; 4.4% of 390,000 active; Lysine-specific demethylase 4A (Homo sapiens), O75164; Potency, µM (top dose mostly 114 µM), actives largely listed as inhibitors; also: nearly all actives have a fitted effect of over 50% in size
BAZ2B block: qHTS Assay for Inhibitors of BAZ2B. 4.4% of 360,000 active. AID 504333, 2011. Potency, µM (titrated, usually from 114 µM), actives largely listed as inhibitors. Bromodomain adjacent to zinc finger domain protein 2B (Homo sapiens), Q9UIF8. AlphaScreen BAZ2B-H3K14Ac peptide displacement; also: nearly all actives have a fitted effect of over 60% in size
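Compounds, titrated to a top concentration of 110 uM, were incubated 30 min at room temperature with preformed BAZ2B/acetyl-K14 H3 peptide complex (50 nM each). Proximity signal was measured by AlphaScreen after 20 min with beads.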
Sfp inh: qHTS Assay for Inhibitors of Bacillus subtilis Sfp phosphopantetheinyl transferase (PPTase). Potency, µM, hits mostly inhibitors. AID 1490, 2009. 4'-phosphopantetheinyl transferase ffp (Bacillus subtilis), Q9F4F7. Biochemical Sfp PPTase activity, qHTS. 3.5% of 310,000 active;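 also: the enzyme is Sfp with the accession as filed and its product quenches rhodamine fluorescence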
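Sfp 15 nM + cpd, 15 min RT; start w/ rhodamine-CoA 5 uM, BHQ-2-YbbR 12.5 uM (final); 50 mM Hepes pH 7.6, 10 mM MgCl2, 0.01% NP-40, 0.01% BSA; read 525/598 nm at 0 and 30 min.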
HP1b chromo inh: HTS for Inhibitors of HP1-beta Chromodomain Interactions with Methylated Histone Tails; Chromobox protein homolog 1 (Homo sapiens), P83916; AlphaScreen HP1-beta / biotin-H3K9me3 peptide binding; Potency, µM (titrated, usually from 114 µM), hits mostly inhibitors; 0.56% of 390,000 active; AID 540317, 2011; also: nearly all actives have a fitted effect of over 70% in size
Target sequence (P83916 whole entry, looked up): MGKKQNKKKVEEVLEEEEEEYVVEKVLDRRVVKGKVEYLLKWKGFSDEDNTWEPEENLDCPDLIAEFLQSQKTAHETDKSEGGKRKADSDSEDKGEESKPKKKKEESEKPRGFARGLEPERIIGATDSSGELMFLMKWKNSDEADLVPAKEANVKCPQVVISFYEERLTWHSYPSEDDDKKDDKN
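AlphaScreen: HP1-beta (50 nM) preformed 30 min with biotin-H3(1-18)K9me3 peptide (50 nM) in PBS pH 7.4, 0.01% Tween-20. Compound added for 30 min at RT, then streptavidin donor/nickel chelate acceptor beads (10 ug/mL) for 30 min.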
A number is an active result; - = inactive; ? = inconclusive; . = not tested or not shown; [ ] = remark or other dose. Calls follow the shape of the dose curve; as a rule, active = well fitted curve in the direction sought with a large enough effect; inconclusive = small, poorly fitted or top-dose-only effect, or another doubt; inactive = no such curve, though single readings can be large; an effect the other way counts as inactive or inconclusive.

SMILES | G9a inh | JMJD2A Tudor inh | BAZ2B block | Sfp inh | HP1b chromo inh
Cc1ccc(/C=C/C(=O)NCc2cccs2)o1 | 13µM | ? | ? | 10µM | ?
CC1(C)Cc2ccccc2/C(=C/C(=O)N2CCCCCC2)N1 | 35µM | ? | 56µM | - | -
Cc1ccc(-n2nc3c(=O)n(CC(=O)NC4CCCCC4)nc(C)c3c2C)cc1 | - | - | - | - | -
ON=C1c2cc(OCCN3CCCCC3)ccc2-c2ccc(OCCN3CCCCC3)cc21 | . | ? | ? | - | -
CCN(CC)C(=O)c1sc2nc(-c3cccs3)cc(-c3cccs3)c2c1N | 32µM | - | - | - | -
CC(=O)Nc1ccc(-c2csc(NNC(=O)c3ccc(C)cc3)n2)cc1 | ? | - | - | 7.9µM | -
Cc1ccc(C(=O)N2CCCC(Nc3ccc(C(C)C)cc3)C2)cn1 (stereo not given) | 40µM | - | - | - | -
CCOC(=O)C1=C(Nc2ccc(OC)cc2)OCC1=O | - | - | - | - | -
OCCCCCNc1ncnc2ccccc12 | - | - | - | - | -
O=C1c2ccccc2C(=O)N1c1cc(=O)c2ccccc2[nH]1 | . | - | . | . | .
O=Nc1c(-c2cccc([N+](=O)[O-])c2)nc2ncccn12 | . | . | - | 15.8µM | .
Cc1ccc(OCC(=O)Nc2cccc(OCc3cc(=O)n4ccccc4n3)c2)cc1C | - | - | - | . | -
CC(C(=O)Nc1ccc(OC(F)(F)F)cc1)N1Cc2ccccc2C1=O (stereo not given) | - | - | - | . | -
Cn1c(=O)nc2n(Cc3ccccc3)c3ccccc3cc-2c1=O | 8.9µM | - | - | - | -
CCN(CC)CCCn1c2c(c(SCC(=O)Nc3ccc4c(c3)OCCO4)nc1=O)CCC2 | - | - | - | . | -
COc1ccc(Cl)cc1NC(=O)C(C)Sc1nncn1C (stereo not given) | - | - | - | - | -
CCC(C)NC(=O)CSc1nc2c(sc3ccccc32)c(=O)n1Cc1ccccc1Cl (stereo not given) | - | - | - | . | -
COc1ccc(CC(=O)OCC(=O)Nc2ccc(Cl)cc2C)cc1 | . | - | . | . | -
CN=Cc1sc2ccccc2c1O | 50.1µM | - | - | - | -
CCc1nn(CC(=O)N(C)Cc2ccccc2)c(=O)c2cc3sccc3n12 | - | - | - | . | -
Cc1cc(C)n(CC(=O)O)c(=O)c1[N+](=O)[O-] | 45µM | - | - | - | -
O=C(CCN1C(=O)S/C(=C/c2ccc(F)cc2)C1=O)Nc1ccc(O)c(C(=O)O)c1 | 45µM | - | - | - | -
CC1CCCN(C(=O)COC(=O)CNS(=O)(=O)c2ccc3ccccc3c2)C1 (stereo not given) | 7.1µM | - | - | . | -
COCCn1nnnc1C(c1ccccc1)N1CCN(c2ccccc2)CC1 (stereo not given) | ? | ? | 50.1µM | - | -
CCOC(=O)c1c(COC(=O)c2ccco2)nc2ccccc2[n+]1[O-] | - | - | - | - | -
SMILES | G9a inh | JMJD2A Tudor inh | BAZ2B block | Sfp inh | HP1b chromo inh
CN(C)c1ccc(NC(=O)c2cccc(N3C(=O)C4C5C=CC(C5)C4C3=O)c2)cc1 (stereo not given) | 10µM | - | - | - | -
O=C1NC(Cc2ccccc2)c2nc3cc(F)ccc3c(=O)n2-c2cc(Cl)ccc21 (stereo not given) | -[0.501 µM] | . | - | . | .
N#Cc1ccccc1OCC(=O)C1CC1 | - | - | - | - | -
CCc1c(C)[nH]n(-c2nc(-c3ccccc3)cs2)c1=O | 50µM | -[11.4 µM] | - | - | -
Cc1ccc(C(=O)COC(=O)c2cnccn2)cc1 | ? | - | - | - | -
N#CCCn1c(=O)c(-c2ccc(Cl)cc2)nc2cnc(Oc3cccc(Cl)c3)nc21 | -[12.7 µM] | . | . | - | .
CC1=NN(c2ccccc2)C(=O)/C1=C\N1CC(C)OC(C)C1 (stereo not given) | 79µM | - | ? | - | -
CCN(CC)S(=O)(=O)c1ccc(N=Nc2c(C)[nH]n(C(N)=S)c2=O)cc1 | ? | ? | - | 79.4µM | -
COc1cccc(CN(C)C(=O)c2ccc(NS(=O)(=O)c3ccc4[nH]c(=O)[nH]c4c3)cc2)c1OC | - | - | - | - | -
COc1ccc(/C(O)=C2/C(=O)C(=O)N(CCCC(=O)O)C2c2ccc(OC)c(OC)c2)cc1 (stereo not given) | -[0.0925 µM] | - | - | - | -
CCOc1ccccc1NC(=S)N1CCN(c2ccc(OC)cc2)CC1 | ? | ? | ? | - | -
OCCC1CN(Cc2cccn2-c2ncccn2)CCN1C1CCCC1 (stereo not given) | - | - | - | - | -
CCOC(=O)N/N=C1/C[C@@H](O)[C@@H](O)[C@@H]2[C@@H]3C(=O)N(C(C)(C)C)C(=O)[C@H]3CC[C@H]12 | . | . | . | - | .
CCc1cccc(OCCCn2ccnc2)c1 | 15.8µM | 12.6µM | 31.6µM | - | 50.1µM
CCOC(=O)c1ccccc1NC(=O)N1CCCN(S(=O)(=O)c2ccc3c(ccn3CC)c2)CC1 | - | - | - | . | -
CCCNC(=O)c1ccccc1NC(=O)c1cccc(-n2cnnn2)c1 | -[12.7 µM] | - | - | . | -
CCc1cccc(NC(=O)CN(c2ccc(C)cc2)S(=O)(=O)c2c(C)noc2C)c1 | - | - | - | - | -
COc1cccc(C2=NOC(C(=O)Nc3ccc4c(c3)OCO4)C2)c1OC (stereo not given) | 44.7µM | - | - | - | -
COc1ccc2nc(N=Nc3c(O)ccc4ccccc34)sc2c1 | 3.16µM | . | 2.82µM | - | .
Cc1cccc(C)c1Nc1c(-c2ccsc2)nc2ccccn12 | 14µM | 45µM | ? | . | ?
CC1CN(C2=NC(=O)/C(=C3/C(=O)N(Cc4ccc(F)cc4)c4ccccc43)S2)CC(C)O1 (stereo not given) | . | - | ? | 40µM | ?
Cc1ccc(O)c(-c2n[nH]c3c2C(c2ccccc2F)N(Cc2ccco2)C3=O)c1 (stereo not given) | - | ? | - | . | -
CN(Cc1ccccc1)C(=O)COC(=O)CNS(=O)(=O)c1ccc2ccccc2c1 | - | - | - | . | -
Cc1ccc(S(=O)(=O)N2CCC(N3CCC(C)CC3)CC2)cc1 | 25µM | 1.6µM | ? | - | ?
O=C(NNS(=O)(=O)c1ccc([N+](=O)[O-])cc1)c1ccccc1 | . | ? | . | . | -
C[C@H](NC(=O)OC(C)(C)C)c1nnc(SCC(=O)c2ccc(Cl)cc2)o1 | - | - | - | - | -
COc1ccc(CNC(=O)COc2cc(O)c3c(c2)OC(C)(C)CC3=O)c(OC)c1 | . | 89µM | - | - | -
CCN(Cc1ccccc1)C(=O)c1sc2nc3n(c(=O)c2c1C)CCCC3 | ? | - | - | . | -
CC(C)Sc1nnc(CNC(=O)C23CC4CC(CC(C4)C2)C3)n1Cc1ccccc1 | 32µM | - | - | - | -
Cc1ccc2oc3c(c(=O)c2c1)C(c1cccc(Cl)c1)N(CCCN1CCOCC1)C3=O (stereo not given) | 50µM | - | - | - | -
